The nature of experiment [1]: qHTS RealTime-Glo MT Cell Viability Assay in HEK293 cells - 16 hour (AID 1224872). Also: nearly all actives have a fitted effect of over 50% in size. Also: potency is read from the fitted curve at half-maximal effect. In outline: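 Nonlytic real-time viability readout: viable cells convert prosubstrate to NanoLuc substrate, giving luminescence proportional to live cell number. HEK293, 600 cells/well, compound added after 5 h, continuous culture at 37 C.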
Experiment [2] can be described thus: qHTS RealTime-Glo MT Cell Viability Assay in HepG2 cells - 8 hour (AID 1224873). Also: nearly all actives have a fitted effect of over 55% in size. Also: potency is read from the fitted curve at half-maximal effect. In outline:
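Real-time viability: cells seeded at 600 per well together with NanoLuc and cell-permeant prosubstrate, compounds added after 5 h incubation. Luminescence tracked at 0, 8, 16, 24, 32 and 40 h of exposure.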
(In general: In qHTS, concentration-response curves come from the screen itself.)

A short description of experiment [3]: qHTS RealTime-Glo MT Cell Viability Assay in HEK293 cells - 40 hour (AID 1224874). Also: nearly all actives have a fitted effect of over 50% in size. Also: potency is read from the fitted curve at half-maximal effect. The conditions noted are these: RealTime-Glo luminescence; max response: hits give low values. In outline: (§1)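 Viable HEK293 cells reduce a cell-permeant prosubstrate; the product diffuses out and is consumed by NanoLuc in the medium to give light. Compounds went in after a 5 h incubation and plates were read over the treatment course.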

The nature of experiment [4]: A CellTox Green Cytotoxicity Assay to monitor cytotoxicity in HEK293 cells - 24 hour (AID 1224875). Also: series mostly up to about 77 µM; nearly all actives have a fitted effect of over 45% in size. Summed up:
(§2)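 Fluorescence intensity, read at 0, 8, 16, 24, 32 and 40 h of compound treatment, reflected dye binding to DNA of dead HEK293 cells; compounds (23 nL, DMSO) were added 5 h after plating cells with reagent.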

Experiment [5] in a line: A CellTox Green Cytotoxicity Assay to monitor cytotoxicity in HepG2 cells - 16 hour (AID 1224876). Also: nearly all actives have a fitted effect of over 45% in size. Also: potency is read from the fitted curve at half-maximal effect. In outline:
(§3)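 Using 1536-well format, dye-containing HepG2 suspension was seeded, allowed 5 h at 37 C/5% CO2, dosed by pintool with compounds, positive and negative controls, and imaged for fluorescence across 40 h.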

The nature of experiment [6]: qHTS RealTime-Glo MT Cell Viability Assay in HepG2 cells - 32 hour (AID 1224877). Also: nearly all actives have a fitted effect of over 55% in size. Summed up: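 Luminescence read-out: viable HepG2 cells reduce a prosubstrate to a NanoLuc substrate, giving a signal proportional to live cell number. Reads taken at 0, 8, 16, 24, 32 and 40 h of compound exposure at 37 C.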
Experiment [7] is described as follows: A CellTox Green Cytotoxicity Assay to monitor cytotoxicity in HepG2 cells - 24 hour (AID 1224878). Also: nearly all actives have a fitted effect of over 45% in size. Also: potency is read from the fitted curve at half-maximal effect. Summed up:
as §3

Experiment [8] is described as follows: A CellTox Green Cytotoxicity Assay to monitor cytotoxicity in HepG2 cells - 40 hour (AID 1224879). Also: nearly all actives have a fitted effect of over 40% in size. Also: potency is read from the fitted curve at half-maximal effect. Summed up: as §3
The nature of experiment [9]: qHTS RealTime-Glo MT Cell Viability Assay in HEK293 cells - 0 hour (AID 1224880). Also: nearly all actives have a fitted effect of over 45% in size. Also: potency is read from the fitted curve at half-maximal effect. In outline: as §1
Experiment [10] is described as follows: A CellTox Green Cytotoxicity Assay to monitor cytotoxicity in HEK293 cells - 40 hour (AID 1224871). Also: nearly all actives have a fitted effect of over 45% in size. In outline:
as §2

“And” between values parts separate entries of the source, which are not always exact repeats. Identical values can stand only once. Results filed as inconclusive are left out. A number with no mark means an inactive call. The source made the active and inactive calls. Calls follow the shape of the dose curve; as a rule, active = well fitted curve in the direction sought with a large enough effect in the repeat runs; inconclusive = weak or mixed curves; inactive = no such curve, though single readings can be large; an effect the other way counts as inactive or inconclusive.
% is scaled to controls: 0 for no effect and ±100 for the full control effect.

Regarding `C1C[C@@H]2[C@H]3CC[C@H](C3)[C@@H]2C1`, the Potency result in experiment [1], in [2], in experiment [4], in experiment [5], in [6] and in experiment [7] was “inactive” each time. The Potency entry in experiment [8] and in experiment [9] was “inactive” in each case. The max response in experiment [3] is -10.1%.

`C/C=C(/C(=C/C)c1ccc(O)cc1)c1ccc(O)cc1`: the Potency entry in experiment [1], in experiment [2], in [4] and in [6] was “inactive” in each case. Also, the Potency was 19 µM (active) in experiment [3], 15.1 µM (active) in [5], 16.9 µM (active) in [7] and 19 µM (active) in [8].

Take `CCOC(=O)C1=C(C)NC(C)=C(C(=O)OC)C1c1cccc(Cl)c1Cl` (stereo not given): the Potency result in experiment [10], in experiment [4], in [5], in experiment [7] and in experiment [8] was “inactive” each time. Moreover, the Potency in experiment [2] was 19 µM (active); in [9], 5.35 µM (active).

For the molecule `CC(=O)[C@H]1[C@H](C#N)C[C@H]2[C@@H]3CC=C4C[C@@H](O)CC[C@]4(C)[C@H]3CC[C@@]21C`, the Potency entry in experiment [10], in experiment [2], in experiment [4], in [5], in [6] and in [7] was “inactive” each time. Further, the Potency entry in [8] and in experiment [9] was “inactive” in each case.

Turning to `Cc1ccc2c(Br)cc(Br)c(O)c2n1`, the Potency entry in experiment [1], in experiment [2], in experiment [4], in [5], in experiment [6] and in [7] was “inactive” each time. Also, the Potency entry in experiment [8] and in experiment [9] was “inactive” each time. The Potency in experiment [3] is 5.35 µM (active).

For the molecule `C=COCC(C)C`, the Potency entry in experiment [10], in experiment [2], in experiment [4], in experiment [5], in experiment [6] and in experiment [7] was “inactive” throughout. Also, the Potency entry in experiment [8] and in [9] was “inactive” throughout.

`CC(=O)Nc1ccc(C)cc1C`: the Potency entry in [1], in [2], in experiment [4], in experiment [5], in experiment [6] and in experiment [7] was “inactive” in each case. Further, the Potency entry in experiment [8] is “inactive”. In addition, in [3], the max response is -0.695%.

For the molecule `CC(=O)OCCN(CCOC(C)=O)c1ccc(N=Nc2ccc([N+](=O)[O-])cc2C#N)cc1`, the Potency entry in [10], in experiment [4], in experiment [5], in [6], in [7] and in experiment [8] was “inactive” in each case.

Regarding `CN1C(=O)c2ccccc2C1=O`, the Potency entry in experiment [1], in [2], in experiment [4], in [5], in [6] and in experiment [7] was “inactive” throughout. Also, the Potency entry in experiment [8] was “inactive”.

For the molecule `NC1[C@H]2CN(c3nc4c(cc3F)c(=O)c(C(=O)O)cn4-c3ccc(F)cc3F)C[C@@H]12` (stereo not given in full), the Potency result in experiment [1], in [2], in experiment [5], in experiment [6], in experiment [7] and in [8] was “inactive” throughout. Besides, the Potency entry in [9] is “inactive”. The max response in experiment [3] was -27.4%.

With `C[C@@]12CCC[C@H]1[C@@H]1CC[C@H]3C[C@@H](O)CC[C@]3(C)[C@H]1CC2`, the Potency result in experiment [1], in experiment [2], in experiment [4], in [5], in experiment [6] and in [7] was “inactive” in each case. Also, the Potency result in [8] and in experiment [9] was “inactive” throughout. In addition, the max response in experiment [3] was 5.8%.

On to `NCCNCCO`, for which the Potency result in experiment [1], in experiment [2], in [4], in experiment [5], in [6] and in [7] was “inactive” in each case. For the same molecule, the Potency result in experiment [8] and in [9] was “inactive” in each case. For the same molecule, the max response in [3] was 20.2%.

Consider `N#CCCN(CCO)CCO`, for which the Potency entry in experiment [1], in experiment [2], in experiment [4], in experiment [5], in experiment [6] and in experiment [7] was “inactive” in each case. The Potency result in experiment [8] is “inactive”. Also, in experiment [3], the max response is 0.524%.

Turning to `Cc1cc2c(OCC(CNC(C)(C)C)OC(=O)c3ccccc3)cccc2[nH]1` (stereo not given), the Potency entry in experiment [1], in [2], in [4], in experiment [5] and in [6] was “inactive” in each case. Also, the max response in [3] is -21.5%.

Take `CN1CCCC(n2nc(Cc3ccc(Cl)cc3)c3ccccc3c2=O)CC1` (stereo not given): the Potency in [1] is 7.56 µM (active); in experiment [3], 9.52 µM (active); in experiment [5] it was 26.8 µM (active); in experiment [7], 23.9 µM (active); in experiment [8], 23.9 µM (active). Besides, the Potency result in experiment [2] is “inactive”.

For `C/C=C\C/C=C/CCCCCCCCOC(C)=O`, the Potency entry in experiment [1], in [2], in experiment [4], in experiment [5], in experiment [6] and in experiment [7] was “inactive” each time. In addition, the Potency result in experiment [8] and in [9] was “inactive” in each case. Also, the max response in [3] was -25.6%.

Take `O=C(Nc1cccc2c(=O)cc(-c3nn[nH]n3)oc12)c1ccc(OCCCCc2ccccc2)cc1`: the Potency result in experiment [1], in experiment [2], in experiment [4] and in [6] was “inactive” in each case. Besides, in experiment [3], the max response was -0.852%.

On to `Cc1ccc(Cl)c(Nc2ccccc2C(=O)O)c1Cl`, for which the Potency entry in experiment [1], in experiment [2], in experiment [4], in experiment [5], in experiment [6] and in experiment [7] was “inactive” in each case. For the same molecule, the Potency entry in experiment [8] and in experiment [9] was “inactive” each time. Also, the max response in [3] is -3%.

For the molecule `C[C@@H]1CC(=O)NN=C1c1ccc(NN=C(C#N)C#N)cc1`, the Potency entry in experiment [10], in experiment [2], in experiment [4], in [5] and in experiment [7] was “inactive” throughout. Besides, the Potency in experiment [8] is 15.1 µM (active) and 13.4 µM (active).

(Values after PubChem BioAssay (Tox21).)
